# From PubChem BioAssay AID1159580 (chemical genetic matrix, 2015)
# The whole screen tested about 5,500 compounds, of which about 2,000 (36%) were called active. About 18% were inconclusive and are not listed. The list shows a part of the results. Values without a mark were called inactive. Rule as the data show it: active = normalized growth mostly below about 0.91 (no sharp cut-off); inconclusive = no clear call, values can overlap the other calls; inactive = mostly above about 0.92.
# Experiment: chemical genetic growth profiling, strain panel (AID 1159580);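 also: tested at 20 µM; growth read once vehicle control cultures reached saturation at 30 °C; 1 = growth at the plate median or of vehicle wells; lower values mean less growth of the strain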
# Details: growth OD
# [1] = S. cerevisiae deletion strains, locus YAL013W, strain DEP1, hits give low values
# [2] = S. cerevisiae deletion strains, locus YBR229C, strain ROT2, hits give low values
# [3] = S. cerevisiae deletion strains, locus YCL061C, strain MRC1, hits give low values
# [4] = S. cerevisiae deletion strains, locus YDL101C, strain DUN1, hits give low values
# [5] = S. cerevisiae deletion strains, locus YDR150W, strain NUM1, hits give low values
# [6] = S. cerevisiae deletion strains, locus YEL061C, strain CIN8, hits give low values
# [7] = S. cerevisiae deletion strains, locus YGR078C, strain PAC10, hits give low values
# [8] = S. cerevisiae deletion strains, locus YHR030C, strain SLT2, hits give low values
# [9] = S. cerevisiae deletion strains, locus YHR087W, strain rtc3, hits give low values
# [10] = S. cerevisiae deletion strains, locus YJL187C, strain SWE1, hits give low values
# [11] = S. cerevisiae deletion strains, locus YJR043C, strain POL32, hits give low values
# [12] = S. cerevisiae deletion strains, locus YJR075W, strain HOC1, hits give low values
# [13] = S. cerevisiae deletion strains, locus YLR039C, strain RIC1, hits give low values
# [14] = S. cerevisiae deletion strains, locus YLR058C, strain SHM2 (second series), hits give low values
# [15] = S. cerevisiae deletion strains, locus YLR085C, strain ARP6, hits give low values
# [16] = S. cerevisiae deletion strains, locus YLR262C, strain YPT6, hits give low values
# [17] = S. cerevisiae deletion strains, locus YML094W, strain GIM5, hits give low values
# [18] = S. cerevisiae deletion strains, locus YMR219W, strain ESC1, hits give low values
# [19] = S. cerevisiae deletion strains, locus YMR263W, strain SAP30, hits give low values
# [20] = S. cerevisiae deletion strains, locus YNL153C, strain GIM3, hits give low values
# [21] = S. cerevisiae deletion strains, locus YNL298W, strain CLA4 (second series), hits give low values
# [22] = S. cerevisiae deletion strains, locus YNL322C, strain KRE1, hits give low values
# [23] = S. cerevisiae deletion strains, locus YNR030W, strain Alg12, hits give low values
# [24] = S. cerevisiae deletion strains, locus YOL006C, strain TOP1, hits give low values
# [25] = S. cerevisiae deletion strains, locus YPL055C, strain LGE1, hits give low values
# [26] = S. cerevisiae deletion strains, locus YPL241C, strain CIN2, hits give low values
# [27] = S. cerevisiae deletion strains, locus YPR135W, strain CTF4, hits give low values
# [28] = S. cerevisiae deletion strains, locus YNL128W, strain TEP1, hits give low values
# [29] = S. cerevisiae strains, strain wild type, hits give low values
smiles,measurement,setting,value
CCCn1c(=O)c(C#N)cn(-c2ccc(Cl)cc2)c1=O,normalized growth,[1],1.01
same,normalized growth,[2],0.986
same,normalized growth,[3],1.01
same,normalized growth,[4],0.991
same,normalized growth,[5],1.02
same,normalized growth,[6],0.97
same,normalized growth,[7],0.996
same,normalized growth,"S. cerevisiae deletion strains, locus YGR229C, strain SMI1, hits give low values",0.997
same,normalized growth,[8],0.937
same,normalized growth,[9],0.977
same,normalized growth,[10],0.93 (active)
same,normalized growth,[11],1.02
same,normalized growth,[12],1.01
same,normalized growth,[13],0.759 (active)
same,normalized growth,[14],0.986
same,normalized growth,[15],0.893
same,normalized growth,[16],0.821
same,normalized growth,[17],0.963
same,normalized growth,[18],0.99
same,normalized growth,[19],1
same,normalized growth,[20],1
same,normalized growth,[21],0.961
same,normalized growth,[22],0.979
same,normalized growth,[23],0.99
same,normalized growth,[24],0.924
same,normalized growth,[25],1.04
same,normalized growth,[26],0.982
same,normalized growth,[27],1.03
CCOC(=O)Cn1c(=O)c(C#N)cn(C(C)C)c1=O,normalized growth,[1],1.01
same,normalized growth,[2],1.01
same,normalized growth,[3],0.993
same,normalized growth,[4],1.02
same,normalized growth,"S. cerevisiae deletion strains, locus YDL134C, strain PPH21, hits give low values",1.01
same,normalized growth,[5],1.02
same,normalized growth,[6],0.988
same,normalized growth,[7],1.01
same,normalized growth,[8],1.03
same,normalized growth,[9],1
same,normalized growth,[10],1
same,normalized growth,[11],0.998
same,normalized growth,[12],1.02
same,normalized growth,[13],1.02
same,normalized growth,[14],1.01
same,normalized growth,[15],0.976
same,normalized growth,[16],1.01
same,normalized growth,[17],1
same,normalized growth,[18],1.01
same,normalized growth,[19],1
same,normalized growth,[28],0.98
same,normalized growth,[20],1
same,normalized growth,[21],1.04
same,normalized growth,[22],1.01
same,normalized growth,[23],1.02
same,normalized growth,[24],1.03
same,normalized growth,[25],0.984
same,normalized growth,[26],1.02
same,normalized growth,[27],1.02
same,normalized growth,[29],1.01
CC(C)n1cc(C#N)c(=O)n(Cc2ccccc2)c1=O,normalized growth,[1],0.992
same,normalized growth,[2],0.994
same,normalized growth,[3],0.991
same,normalized growth,[4],1.02
same,normalized growth,[5],0.923
same,normalized growth,[6],1
same,normalized growth,[7],0.991
same,normalized growth,[8],0.983
same,normalized growth,[9],0.989
same,normalized growth,[10],0.977
same,normalized growth,[12],0.999
same,normalized growth,[13],1.01
same,normalized growth,[14],1
same,normalized growth,[15],0.999
same,normalized growth,[16],1.04
same,normalized growth,[17],0.988
same,normalized growth,[18],1
same,normalized growth,[19],0.967
same,normalized growth,[28],0.994
same,normalized growth,[20],0.984
same,normalized growth,[21],1.05
same,normalized growth,[22],0.996
same,normalized growth,[23],1.01
same,normalized growth,[25],0.979
same,normalized growth,[26],1
same,normalized growth,[27],0.994
same,normalized growth,[29],1.01
